# Screening results as filed in PubChem.
# This is a sample that favours compounds with a hit; in the whole collection about 11% have one here.
# JMJD2A Tudor inh = qHTS Assay for Inhibitors of JMJD2A-Tudor Domain. Lysine-specific demethylase 4A (Homo sapiens), O75164. Potency, µM (series often up to 114 µM), hits mostly inhibitors. AID 504339, 2011. actives 4.4% (n = 390,000). AlphaScreen JMJD2A-Tudor / H3K4me3 peptide binding; note: nearly all actives have a fitted effect of over 50% in size
# L3MBTL1 inh = qHTS Assay for the Inhibitors of L3MBTL1 | AlphaScreen L3MBTL1–H3K9me1 peptide binding | Potency, µM (titrated, usually from 57.1 µM), hits mostly inhibitors | actives 0.66% (n = 230,000) | AID 485360, 2010; note: nearly all actives have a fitted effect of over 60% in size
#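 L3MBTL1 (50 nM) pre-complexed 30 min with biotinylated H3(1-15)K9me1 peptide (75 nM), then compounds added for 30 min at room temperature; AlphaScreen streptavidin donor/nickel chelate acceptor beads (10 ug/mL final) read after 30 min dark incubation.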
# BAZ2B inh = qHTS Assay for Inhibitors of BAZ2B; AlphaScreen BAZ2B-H3K14Ac peptide displacement; Potency, µM (highest dose often 114 µM), usual class: inhibitors; AID 504333, 2011; actives 4.4% (n = 360,000); note: nearly all actives have a fitted effect of over 60% in size
#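 In this displacement format the biotinylated H3(5-23) peptide acetylated at Lys14 serves as ligand at 50 nM, with BAZ2B at 50 nM in PBS pH 7.4 containing 0.01% Tween-20. Donor and acceptor beads are 10 ug/mL final.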
# HP1b chromo inh = HTS for Inhibitors of HP1-beta Chromodomain Interactions with Methylated Histone Tails | Chromobox protein homolog 1 (Homo sapiens), P83916 | AlphaScreen HP1-beta / biotin-H3K9me3 peptide binding | Potency, µM (highest dose often 114 µM), actives largely listed as inhibitors | actives 0.56% (n = 390,000); note: nearly all actives have a fitted effect of over 70% in size
# Target sequence (P83916 whole entry, looked up): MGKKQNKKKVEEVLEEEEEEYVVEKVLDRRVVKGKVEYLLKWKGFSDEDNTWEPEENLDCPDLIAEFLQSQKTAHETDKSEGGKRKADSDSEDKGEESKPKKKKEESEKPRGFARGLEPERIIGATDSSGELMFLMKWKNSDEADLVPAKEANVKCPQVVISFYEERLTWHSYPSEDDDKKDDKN
#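 AlphaScreen: HP1-beta (50 nM) preformed 30 min with biotin-H3(1-18)K9me3 peptide (50 nM) in PBS pH 7.4, 0.01% Tween-20. Compound added for 30 min at RT, then streptavidin donor/nickel chelate acceptor beads (10 ug/mL) for 30 min.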
# G9a inh = qHTS Assay for Inhibitors of Histone Lysine Methyltransferase G9a | AID 504332, 2011 | Potency, µM (doses to about 102 µM), usual class: inhibitors | actives 8.8% (n = 350,000) | G9a H3K9 monomethylation, AlphaScreen, 2 h; note: nearly all actives have a fitted effect of over 75% in size
# Target sequence (Q96KQ7 913-1193 limits assumed): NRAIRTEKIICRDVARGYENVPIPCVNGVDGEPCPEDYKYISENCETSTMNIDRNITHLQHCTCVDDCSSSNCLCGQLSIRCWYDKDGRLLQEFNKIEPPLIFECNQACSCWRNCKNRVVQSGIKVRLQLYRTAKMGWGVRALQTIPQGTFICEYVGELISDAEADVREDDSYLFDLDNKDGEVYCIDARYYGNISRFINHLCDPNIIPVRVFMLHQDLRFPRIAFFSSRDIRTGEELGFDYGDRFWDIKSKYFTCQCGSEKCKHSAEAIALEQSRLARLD
#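 Enzyme 20 nM + cpd, 15 min RT; add b-H3K9 pep 500 nM / SAM 20 uM; 2 h RT; anti-H3K9me1 Ab 0.5 ug/mL + SA donor / anti-rabbit acceptor beads 20 ug/mL each, 10 min; AlphaScreen read.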
# A number is an active result; - = inactive; ? = inconclusive; . = no result given; [ ] = dose if it differs, or a comment. Calls come from the whole dose curve; as a rule, active = well fitted inhibition curve with a large enough effect; inconclusive = small, poorly fitted or top-dose-only effect; inactive = no such curve, though single readings can be large or run the other way.
SMILES,JMJD2A Tudor inh,L3MBTL1 inh,BAZ2B inh,HP1b chromo inh,G9a inh
C#CCOCCOCCOCCNc1nc(N2CCN(C(=O)[C@H](Cc3cc4ccccc4[nH]3)n3cc([C@@H](N)CC(C)C)nn3)CC2)nc(N2CCN(C(=O)[C@H](Cc3cc4ccccc4[nH]3)n3cc([C@@H](N)CC(C)C)nn3)CC2)n1,44.7µM,?,44.7µM,?,?
CCNS(=O)(=O)c1ccc(NC(=O)c2ccc(Cn3cc([N+](=O)[O-])cn3)o2)cc1,-,.,-,-,50.1µM
COc1ccc(N2CCN(c3ccc(-c4nc(-c5ccccc5C)no4)cc3[N+](=O)[O-])CC2)cc1,-,.,-,-,-
COc1ccc(-n2ccn(Cc3ccccc3C)c(=O)c2=O)cc1,-,.,-,-,-
CCN(C(=O)COC(=O)c1ccc(OC)c(S(=O)(=O)N(C)Cc2ccccc2)c1)C1CCS(=O)(=O)C1 (configuration not stated),-,-,-,-,?
COc1ccc([N+](=O)[O-])cc1NC(=S)NC(NC(C)=O)C(Cl)(Cl)Cl (configuration not stated),-,-,-,-,40µM
CC(O)CNc1ccc([N+](=O)[O-])cc1S(=O)(=O)N1CCOCC1 (configuration not stated),-,-,-,-,-
CNS(=O)(=O)c1ccc(NCC2COc3ccccc3O2)c([N+](=O)[O-])c1 (configuration not stated),-,-,50.1µM,-,15.8µM
CC1=C(C(=O)NCc2cccc(Cl)c2)C2(CCCCCC2)OC1=O,-,.,-,-,-
CCOc1ccc2nc(NC(=O)CN3CCN(CC)CC3)sc2c1,-,-,-,-,45µM
Cc1ccc2nc3sc(C(=O)N4CCOCC4)c(N)c3cc2c1,?,-,-,-,14.1µM
O=S(=O)(Nc1ccc(-n2cccc2)cc1)c1ccc(Cl)c(Cl)c1,?,-,?,-,?
Cc1cccc(N2C(=O)CC(Sc3nc(C)cc(C)n3)C2=O)c1 (configuration not stated),-,.,?,-,?
COc1ccc(N2CCN(CC(O)COc3ccc([N+](=O)[O-])cc3)CC2)cc1 (configuration not stated),?,-,-,-,?
CCN(CC)C(=O)[C@@]1(c2ccccc2)C[C@@H]1CN,.,.,.,.,-[12.7 µM]
Cc1ccc2c(c1)c(=O)c(C(=O)c1ccncc1)cn2CC(=O)Nc1ccccc1Cl,-,.,-,-,-
Cc1ccccc1Nc1nnc(-c2ccc(C)c(S(=O)(=O)N3CCCCC3)c2)c2ccccc12,-,.,-,-,-
C[C@]12C=CC(=O)N[C@@H]1CC[C@@H]1C2CC[C@]2(C)C(C(=O)Nc3cc(C(F)(F)F)ccc3C(F)(F)F)CC[C@@H]12 (some centres not stated),.,.,.,.,-
Cc1csc(=O)n1CCC(=O)OCC(=O)NNC(=O)c1ccccc1,-,-,-,-,56.2µM
CCOC(=O)c1c(-c2ccc(F)cc2)csc1NC(=O)C1CC=CCC1C(=O)O (configuration not stated),-,?,-,?,15.8µM
Cc1ccc(C)c(SCC(=O)NNC(=O)c2ccccc2)c1,-,.,-,-,44.7µM
CCN(Cc1nc2cc(Cl)ccc2c(=O)[nH]1)C(=O)CN1C(=O)NC2(CCCCC2C)C1=O (configuration not stated),-,-,-,-,50µM
Cc1ccc(-c2nc3ncccc3o2)cc1NC(=O)COc1ccc(C(C)C)cc1,-,.,-,-,14µM
COc1ccc(C2c3c(oc4ccc(C)cc4c3=O)C(=O)N2CCCN2CCOCC2)cc1OC (configuration not stated),-,.,-,-,-
Cc1ccc([N+](=O)[O-])cc1N=Nc1c(-c2ccc([N+](=O)[O-])cc2)[nH]n(C(N)=S)c1=O,?,-,32µM,-,?
SMILES,JMJD2A Tudor inh,L3MBTL1 inh,BAZ2B inh,HP1b chromo inh,G9a inh
O=C(c1cc(-c2ccncc2)nc2ccc(Br)cc12)N1CCN(Cc2ccc3c(c2)OCO3)CC1,-,-,-,-,-
CCN(CC(=O)Nc1ccc(NC(C)=O)cc1)C(=O)c1ccccc1SCc1c(C)noc1C,-,-,56µM,-,40µM
Cc1cccc(Nc2nnc(-n3nc(C)cc3C)c3ccccc23)c1,-,.,-,-,-
CN1CCc2c1nc1ccccc1c2N=C1CCCN1Cc1ccccc1,44.7µM,-,-,-,-
O=C(CC1N=C2c3ccccc3N=C(SCc3ccccc3Cl)N2C1=O)NC1CCCCC1 (configuration not stated),-,.,-,-,-
O=C(CSc1nnc(-c2ccccc2F)o1)NC1CCCCC1,-,.,-,-,-
O=C(CCCn1cnc2ccccc2c1=O)Nc1ccccc1F,-,.,-,-,35.5µM
CC1=C(C(=O)Nc2ccccc2)C(c2ccc(Cl)cc2)n2c(s/c(=C/c3cccc(OCC(=O)O)c3)c2=O)=N1 (configuration not stated),?,?,56µM,?,?
Cc1[nH]n(-c2ccccc2)c(=O)c1N=Nc1ccccc1,11.2µM,-,2.51µM,?,3.55µM
Cc1ccc(CNC(=O)CS(=O)Cc2nc(-c3ccccc3C)oc2C)cc1 (configuration not stated),-,.,-,-,50µM
Cc1cc(C)nc(SCc2ccc(Cl)cc2)n1,-,-,-,-,-
COc1ccc2oc(-c3cccc(NC(=O)c4cc([N+](=O)[O-])ccc4N4CCOCC4)c3)nc2c1,-,.,?,-,?
COc1ccccc1N/C(N)=N/c1nc(CSc2ccc(C)cc2)cc(=O)[nH]1,79µM,-,-,-,-
CC(=O)c1cccc(NC(=S)NC(=O)c2ccccc2)c1,-,-,-,-,?
